Potency data for 40 compounds are collected here from PubChem BioAssay AID488908 (National Center for Advancing Translational Sciences (NCATS), 2010).

Structures are written as SMILES. Where “and” joins values, the source holds several entries; their conditions need not be identical. Identical values can stand only once. Inconclusive results are not listed. Where a call stands in place of a potency, no number is given. Calls of active or inactive are those of the source. Calls follow the shape of the dose curve; as a rule, active = well fitted inhibition curve with a large enough effect; inconclusive = small, poorly fitted or top-dose-only effect; inactive = flat fitted curve, though single readings scatter.

The test can be described thus: Secondary Assay for lipid storage modulators: Cytotoxcity for probe SAR. To be noted: Drosophila S3 cells viability, CellTiter-Glo luminescence, 24 h, with oleic acid added (1 µL, 400 µM); series mostly up to 46.1 µM. The source says: NIH Molecular Libraries Probe Production Centers Network [MLPCN] NIH Chemical Genomics Center [NCGC] MLPCN Grant: 1 R03 MH085686-01 Assay Submitter (PI): Beller, Mathias; Max-Planck-Institut fur Biophysikalische Chemie, Germany. NCGC Assay Overview: Storing lipids as a reservoir for energy or the anabolism of elementary metabolites is a common feature of probably all cells and is conserved from bacteria to humans. The universal cellular lipid storage organelle is the so-called lipid storage droplet (LD). Although ubiquitous, LDs share a simple structure composed of a hydrophobic core that harbors the storage lipids, which is shielded by a droplet-specific phospholipid monolayer to which proteins are attached. The current model of LD biogenesis involves an incorporation of the lipid core into the membrane leaflets of the endoplasmic reticulum (ER) followed by a subsequent budding-like maturation of a LD, which ultimately pinches off. Once released, LD volume can increase by localized lipogenesis or fusion of existing droplet. Storage lipids are re-mobilized enzymatically by lipase activity. Lipase regulation in the adipocyte is heavily studied and involves multiple components including catecholamine signaling, the LD-associated proteins Perilipin and comparative gene identification (CGI-58) and at least two lipases named hormone sensitive lipase (HSL) and adipocyte triglyceride lipase (ATGL). LD regulation outside of the adipocyte is poorly understood and only few components are known. However, there is an urgent need to learn more about ectopic fat depots as mislocalized storage of lipids, for example in the liver or muscle, is an eminent health problem associated with insulin resistance or the metabolic syndrome. We developed a laser-scanning cytometer assay to enable 1,536-well screening and combined the results of the small molecules screen with an RNAi database based on lipid storage. The compound was tested here for cytotoxcity using CellTiter-Glo.
Assay Protocol Summary: Cytotoxcity assay was performed with embryonic Drosophila S3 cells (Bloomington Drosophila Genomics Resource Center [DGRC]). We dispensed 4 uL of cells at 1.25 x 10^6 cells/mL into Greiner solid white 1,536-well plates with a bottle-valve solenoid-based dispenser (Aurora) to obtain 5,000 cells/well. A total of 23 nL of compound solution of different concentrations were transferred to the assay plates using a Kalypsys pin tool equipped with a 1,536-pin array containing 10-nL slotted pins (FP1S10, 0.457-mm diameter, 50.8 mm long; V&P Scientific). One microliter of oleic acid (400 uM) was added, and the plate was lidded with stainless steel rubber gasket lined lids containing pinholes. After 24 hrs of incubation at 24 degrees Celsius and 95% humidity, 4 uL of CellTiter-Glo (Promega) was added to the wells. Luminescence was detected on the Perkin Elmer ViewLux.
Take `CCOc1ccc(CCNC(=O)C2CCCCC2)cc1OCC`: the Potency entry is “inactive”. The value for `CCn1c(C(=O)NCCc2ccc(OC)c(OC)c2)cc2sc(Cl)cc21` was “inactive”. Turning to `Cc1cccc(Nc2nnc(SCC(=O)Nc3nc(-c4ccc(F)cc4)cs3)s2)c1`, the Potency entry was “inactive”.

With `Cc1cc(NC(=O)Nc2ccc(N(C)C)cc2)c2cc(F)cc(F)c2n1`, the Potency is 12.5 µM (active). Under `CC(C)(C)OC(=O)NC1CCCc2c1cnn2-c1ccc(F)cc1F` (stereo not given) stands 9.96 µM (active); under `CCOc1ccc(NC(=O)NC2(C(=O)N3CCCCC3)CCCCC2)cc1`, “inactive”; under `O=C(NCCc1ccc(O)c(O)c1)c1cc2sccc2n1Cc1ccccc1`, “inactive”.

In the case of `CCOc1ccc(CCNC(=O)CN(C)C)cc1OCC`, the Potency entry was “inactive”. Under `CCOc1ccc(CCNC(=O)c2csc(Br)n2)cc1OCC` stands “inactive”; under `COc1ccc(-c2csc(NC(=O)CSc3nnc(Nc4ccccc4)s3)n2)cc1`, “inactive”.

For the compound `Cc1ccc(-c2cnc(SCC(=O)Nc3nccs3)n2Cc2ccco2)cc1`, the Potency result was “inactive”.

`O=C(NC1CCCc2c1cnn2-c1ccc(F)cc1F)C1CCCCN1` (stereo not given): the Potency entry is “inactive”. The value for `O=C(NC1CCCc2c1cnn2-c1ccc(F)cc1F)c1cccc(F)c1F` (stereo not given) was 14.1 µM (active); that for `O=C(Nc1cccc2c1cnn2-c1ccc(F)cc1)c1ccccn1` was 0.888 µM (active). Under `Cc1ccc(CC(=O)Nc2nc(-c3cccs3)cs2)cc1` stands “inactive”; under `COc1cc(Nc2ncc(F)c(Nc3ccc4c(n3)NC(=O)C(C)(C)O4)n2)cc(OC)c1OC`, “inactive”. For the compound `CCOc1ccc(CCNC(=O)c2cc3ccccc3n2C)cc1OCC`, the Potency entry is “inactive”. Under `COc1ccc(Cl)cc1NC(=O)N1CCN(c2ccccn2)CC1` stands “inactive”; under `CCOc1ccc(CCNC(=O)c2cnon2)cc1OCC`, “inactive”. For `O=C(NC1CCCc2c1cnn2-c1ccc(F)cc1F)c1ccccn1` (stereo not given), the Potency was 9.96 µM (active) and 8.88 µM (active). With `COc1ccccc1NC(=S)N1CCN(c2cc(Cl)ccc2C)CC1`, the Potency entry is “inactive”. Under `CCOC(=O)C1CCN(C(C)C(=O)NC(=O)NC2CCCCC2)CC1` (stereo not given) stands “inactive”; under `O=C(NC1CCCc2c1cnn2-c1ccc(F)cc1F)c1ccsc1` (stereo not given), 3.97 µM (active); under `O=C(CSc1nnc(NCc2ccccc2)s1)Nc1nc(-c2cccc(Br)c2)cs1`, “inactive”. The value for `COc1ccc(-c2cnc(SCC(=O)Nc3nc(C)cs3)n2Cc2ccco2)cc1` was “inactive”. With `CCOC(=O)C1CCN(C(=O)C2(NC(=O)Nc3ccccc3Cl)CC2)CC1`, the Potency result was “inactive”. As for `CC(=O)NCc1ccc(-c2csc(NC(=O)Cc3cccs3)n2)cc1`, the Potency entry was “inactive”. As for `CCOc1ccc(CCNC(=O)c2cc3sccc3n2Cc2ccc(-n3cncn3)cc2)cc1OCC`, the Potency entry is “inactive”. Under `CC1=C(C(=O)NC2CCCc3c2cnn3-c2ccc(F)cc2F)OCCO1` (stereo not given) stands 0.996 µM (active). Turning to `O=C(NC1CCCc2c1cnn2-c1ccc(F)cc1F)c1ccc(C(=O)c2ccccc2)cc1` (stereo not given), the Potency was 11.2 µM (active). Under `O=C(c1cc2sccc2n1Cc1ccccc1)N(CCc1ccc(O)c(O)c1)Cc1ccccc1` stands “inactive”.

`COc1ccc(NC(=S)N2CCN(c3cccc(Cl)c3)CC2)c(OC)c1`: the Potency result was “inactive”.

On to `O=C(CSc1nnc(NCc2ccccc2)s1)Nc1nc(-c2ccc(F)c(F)c2)cs1`, for which the Potency entry is “inactive”. Under `COc1ccc(Cl)cc1NC(=S)N1CCN(c2ccccc2F)CC1` stands “inactive”. Under `O=C(O)c1cccc(-c2noc(-c3ccccc3F)n2)c1` stands “inactive”; under `CCOc1ccc(CCNC(=O)c2cccs2)cc1OCC`, “inactive”. The value for `CCOc1ccc(CCNC(=O)Cc2ccccc2)cc1OCC` was “inactive”; that for `O=C(NCCc1ccc(O)c(O)c1)c1cc2sccc2[nH]1` was “inactive”; that for `COc1ccc(Cl)cc1NC(=S)N1CCN(c2ccccc2)CC1` was “inactive”.

For `O=C(Nc1cccc2nn(-c3ccc(F)cc3)cc12)c1ccccn1`, the Potency is 12.5 µM (active).
